Drawing on PubChem BioAssay (Tox21), this text covers Potency for 40 molecules.

Results filed as inconclusive are left out. A call without a number means that no potency is given here. A structure can be active in one record and inactive in another. Calls of active or inactive are those of the source. Calls follow the shape of the dose curve; as a rule, active = well fitted cell-killing curve with a large enough effect in the repeat runs; inconclusive = weak or mixed curves, or effect the other way; inactive = flat fitted curve, though single readings scatter. Residues, ends and D or L forms follow the SMILES beside them.
Potency is read from the fitted curve at half-maximal effect.

This assay in a line: qHTS assay to identify small molecule agonists of the sonic hedgehog signaling (Shh) pathway - cell viability counter screen (AID 1259366). Also: nearly all actives have a fitted effect of over 50% in size. Conditions: NIH/3T3 Gli1-Luc viability, CellTiter-Fluor, 24 h; series mostly up to 92.4 µM. An excerpt:
National Center for Advancing Translational Sciences [NCATS]
NIH Chemical Genomics Center [NCGC]
U.S. Environmental Protection Agency [EPA]
National Institutes of Environmental Health Sciences [NIEHS]
National Toxicology Program [NTP]
U.S. Food and Drug Administration [FDA]
The sonic hedgehog (Shh) pathway is essential for normal embryonic development. Dysregulation of the Shh pathway can cause severe developmental defects in organs. Therefore chemicals that interfere with the pathway are potential developmental toxicants. A cell line designated 3T3Gli1-Luc (DMB/OARSA/CFSAN/FDA, Laurel, MD), a NIH/3T3 derived clone containing stably integrated Gli1-Luc reporter is used to detect chemical interference of the Shh pathway, by changes in the expression of the firefly Luc gene under the control of the Gli1 transcriptional response element. This cell line was used to screen Tox21 libraries for identifying and prioritizing the potential developmental toxicants that interfere Shh pathway. The cytotoxicity of the compounds was tested in parallel by measuring the cell viability using CellTiter-Fluor assay system (Promega, Madison, WI) in the same wells.
Tox21 Assay Protocol Summary:
3T3 Gli1-Luc cells were dispensed at 2,000 per well in 5uL of culture medium into white solid bottom 1536-well plates (Greiner Bio-One, Monroe, NC) using a Multidrop Combi (Thermo Scientific, Waltham, MA) dispenser. The assay plates were incubated at 37 C and 5% CO2 for 4hr, and then 23nL of compounds dissolved in DMSO and positive control were transferred using a Pintool station (Wako, San Diego, CA). The assay plates were incubated at 37C and 5% CO2 for 24hr. For viability read, after 23hr of compound treatment, 1uL of CellTiter-Fluor reagent (Promega Corporation, Madison, WI) was added to each well of the assay plates using Flying Reagent Dispenser (FRD, Aurora Discovery, San Diego, CA) and incubated the assay plates at 37C for 1hr. The fluorescence signal was quantified using a ViewLux plate reader (Perkin Elmer, Shelton, CT).
Take `CC(O)C(=O)O` (stereo not given): the Potency entry is “inactive”.
`O=c1ccc2ccccc2o1`: the Potency entry was “inactive”.
Regarding `C1N2CN3CN1CN(C2)C3`, the Potency entry was “inactive”.
On to `CCCCC1C(=O)N(c2ccccc2)N(c2ccccc2)C1=O`, for which the Potency entry is “inactive”.
To `CC(C)(Oc1ccc(C2CC2(Cl)Cl)cc1)C(=O)O` (stereo not given) belongs “inactive”.
In the case of `NC(=O)NC1NC(=O)NC1=O` (stereo not given), the Potency entry was “inactive”.
For the molecule `NC(N)=NC(=O)c1nc(Cl)c(N)nc1N`, the Potency entry was “inactive”.
As for `CCOc1ccc(NC(=O)CC(C)O)cc1` (stereo not given), the Potency result was “inactive”.
As for `Nc1ccc(O)c(C(=O)O)c1`, the Potency entry is “inactive”.
To `NC(N)=O` belongs 23 µM (active) and inactive.
Consider `Cc1ccc(S(=O)(=O)NC(=O)NN2CCCCCC2)cc1`, for which the Potency entry was “inactive”.
With `CCC1(c2ccccc2)C(=O)NCNC1=O`, the Potency result was “inactive”.
Take `NC(=O)c1cnccn1`: the Potency result was “inactive”.
Under `O=NO` stands “inactive”.
With `C[C@]12C=CC(=O)C=C1CC[C@@H]1[C@@H]2[C@@H](O)C[C@@]2(C)[C@H]1CC[C@]2(O)C(=O)CO`, the Potency entry was “inactive”.
To `CC(O)CN(CCN(CC(C)O)CC(C)O)CC(C)O` (stereo not given) belongs “inactive”.
On to `CNC[C@H](O)c1cccc(O)c1`, for which the Potency entry is “inactive”.
With `Cc1noc(NS(=O)(=O)c2ccc(N)cc2)c1C`, the Potency result was “inactive”.
Take `CCCCOC(=O)CC(CC(=O)OCCCC)(OC(C)=O)C(=O)OCCCC`: the Potency entry was “inactive”.
`O=C(O)CCCCC(=O)O`: the Potency result was “inactive”.
Under `CCCC(O)C(CC)CO` (stereo not given) stands “inactive”.
As for `OC(Cn1cncn1)(Cn1cncn1)c1ccc(F)cc1F`, the Potency entry is “inactive”.
As for `O=C1NC(=O)c2ccccc21`, the Potency entry was “inactive”.
As for `O=C(O)CCCCCCCC(=O)O`, the Potency result is “inactive”.
With `Cc1ccc(O)cc1`, the Potency entry was “inactive”.
As for `COC(=O)[C@H](Cc1ccccc1)NC(=O)[C@@H](N)CC(=O)O` (H-Asp-Phe-OMe), the Potency entry was “inactive”.
Regarding `Cc1ccc(C)c(OCCCC(C)(C)C(=O)O)c1`, the Potency result is “inactive”.
Under `O=C(O)/C=C\C(=O)O` stands “inactive”.
Regarding `c1ccc2[nH]ccc2c1`, the Potency result was “inactive”.
Consider `Nc1ccc(S(=O)(=O)Nc2nccs2)cc1`, for which the Potency entry was “inactive”.
On to `CC(C)[C@@H]1CC[C@@H](C)C[C@H]1O`, for which the Potency result was “inactive”.
For the molecule `CCCNC(=O)NS(=O)(=O)c1ccc(Cl)cc1`, the Potency result was “inactive”.
Consider `OCCc1ccccc1`, for which the Potency result is “inactive”.
Under `O=S(=O)(O)c1ccc2cc(O)ccc2c1` stands “inactive”; under `Cn1cc[nH]c1=S`, “inactive”; under `Nc1ccc(S(=O)(=O)c2ccc(N)cc2)cc1`, “inactive”.
For the molecule `CCCCCCCCCCCCCCCC(=O)O`, the Potency result is “inactive”.
As for `O=C(O)c1cccnc1`, the Potency entry is “inactive”.
For the molecule `N=C(N)c1ccc(OCCCCCOc2ccc(C(=N)N)cc2)cc1`, the Potency entry was “inactive”.
Turning to `Cc1cn([C@H]2C[C@H](N=[N+]=[N-])[C@@H](CO)O2)c(=O)[nH]c1=O`, the Potency result is “inactive”.
